39 compounds from PubChem BioAssay (NCATS) can be followed below.

Inconclusive results are not listed. A call without a number means that no potency is given here. Unmarked numbers belong to inactive results. Activity calls are given as the source filed them. The call rests on the fitted dose curve; in most records, active means well fitted inhibition curve with a large enough effect; inconclusive means small, poorly fitted or top-dose-only effect; inactive means flat fitted curve, though single readings scatter.
Potency means the concentration at half of the fitted maximal effect.

The nature of this assay: P-glycoprotein substrates identified in KB-8-5-11 adenocarcinoma cell line, qHTS therapeutic library screen (AID 1346987). Further: nearly all actives have a fitted effect of over 65% in size. Conditions: KB-8-5-11 (P-gp overexpressing) viability, CellTiter-Glo, 72 h; series mostly up to 44.5 µM. In short, it runs like this: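 Human cervical adenocarcinoma KB-8-5-11 cells, selected in colchicine to over-express P-gp and assayed without it, were exposed for 72 h to titrated compounds. An ATP-based luminescent viability signal gave AC50.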
For the compound `CC(=O)O[C@@H]1C[C@@]23C[C@@]24CC[C@H](O[C@@H]2OC[C@H](O)[C@H](O)[C@H]2O)C(C)(C)[C@@H]4CC[C@H]3[C@]2(C)[C@@H](O)C34O[C@H](C[C@@H](C)[C@@H]3[C@@]12C)[C@@H](C(C)(C)O)O4`, the Potency entry was “inactive”.

Regarding `O=C(NO)c1ccc(CC(=O)N(CCO)c2ccccc2)cc1`, the Potency result is “inactive”.

`COc1cc(-c2nc(N[C@H](CO)Cc3ccccc3)ccc2C(=O)NCCOc2ccccc2)cc(OC)c1OC`: the Potency entry is “inactive”.

On to `C[C@H]1CC[C@@]2(OC1)O[C@H]1CC3[C@@H]4CC[C@@H]5C[C@@H](O[C@@H]6O[C@H](CO)[C@@H](O[C@@H]7O[C@@H](C)[C@H](O)[C@@H](O)[C@H]7O)[C@H](O)[C@H]6O[C@@H]6O[C@H](CO)[C@@H](O)[C@H](O)[C@H]6O)CC[C@]5(C)C4CC[C@]3(C)[C@H]1[C@@H]2C` (some centres undefined), for which the outcome was “inactive [at 9.29 µM]”.

Consider `C=C1C(=O)OC2CC3(C)C(O)C(=O)C=C(C)C3CC12` (centres undefined), for which the Potency entry was “inactive”.

For the compound `CC1(C)CC[C@]2(C(=O)O)CC[C@]3(C)C(=CCC4[C@@]5(C)C[C@@H](O)[C@H](O)C(CO)(CO)C5CC[C@]43C)C2[C@@H]1O` (some centres undefined), the Potency is 7.96 µM (active).

Take `CCCc1cc(C)n(C)c(=O)c1CN(C)C(=O)c1cc(-c2ccc(N3CCN(C(C)C)CC3)nc2)cc2c1cnn2C(C)C`: the Potency result is “inactive”.

As to `O=C(NCC1CCN(Cc2cccc(Cl)c2)CC1)[C@@H]1CCCN(c2ncnc3c2nc2n3CCCC2)C1`, the Potency result was “inactive”.

As for `Cc1ccc(-c2ncccn2)c(C(=O)N2C[C@H](COc3ccc(F)cn3)CC[C@H]2C)c1`, the Potency result is “inactive”.

Take `CC(C)C[C@@H]1NC(=O)[C@@H](Cc2ccccc2)NC(=O)C(CCCCCC(=O)C2CO2)NC(=O)[C@@H]2CCCCN2C1=O` (some centres undefined): the Potency was 3.99 µM (active).

As for `C=CCC1=C[C@]2(OC)[C@H](C)[C@@H](c3ccc4c(c3)OCO4)O[C@]2(OC)CC1=O`, the Potency result is “inactive”.

Consider `CC(C)C[C@@H]1NC(=O)[C@@H]2C[C@@]34C[C@@H]5[C@@]6(C)CCCC(C)(C)C6CC[C@@]5(C)N(c5ccccc53)[C@H]4N2C1=O` (some centres undefined), for which the Potency entry is “inactive”.

As for `O=C(Nc1ccc(N2C(=O)[C@@H]3[C@H](C2=O)[C@@H]2C=C[C@H]3C2)c(Cl)c1)c1ccccn1`, the Potency entry is “inactive”.

Turning to `COc1cc(O)cc(OC2OC(CO)C(O)C(O)C2O)c1` (centres undefined), the Potency entry was “inactive”.

For `C=C1CC2OC(=O)C(=C)C2C(O)/C=C(\C)CCC1O` (centres undefined), the Potency result was “inactive”.

Take `CC(=O)O[C@H]1CC(C)(C)CC2[C@]13CO[C@@]21CCC2[C@@]4(C)CC[C@H](O[C@@H]5OC[C@H](O[C@@H]6O[C@H](CO)[C@@H](O)[C@H](O)[C@H]6O[C@@H]6OC[C@@H](O)[C@H](O)[C@H]6O)[C@H](O)[C@H]5O[C@@H]5O[C@H](CO)[C@@H](O)[C@H](O)[C@H]5O)[C@@](C)(CO)C4CC[C@@]2(C)[C@]1(C)C[C@H]3O` (some centres undefined): the activity change, negative = cytotoxicity is -5.92% [at 9.29 µM].

Turning to `C=C1CO[C@@]2(O[C@H]3CC4C5CC=C6C[C@@H](O)C[C@@H](O[C@@H]7OC[C@H](O)[C@H](O[C@@H]8OC[C@@H](O)[C@H](O)[C@H]8O)[C@H]7O[C@@H]7O[C@@H](C)[C@H](OC(C)=O)[C@@H](OC(C)=O)[C@H]7OC(C)=O)[C@]6(C)C5CC[C@]4(C)[C@@H]3[C@@H]2C)[C@@H](O)[C@H]1OC1OC(C)C(O)C(O)C1O` (some centres undefined), the outcome was “inactive [at 9.29 µM]”.

Turning to `Cc1ccc(/C(=C\CN2CCCC2)c2cccc(/C=C/C(=O)O)n2)cc1`, the Potency result was “inactive”.

`O=C1Nc2ccccc2-c2nc3ccccc3c(=O)n2-c2c(O)cccc21`: the Potency result is “inactive”.

As for `C/C=C(/C)C(=O)OC1C=C2C3C(C)C(C)C(OC(=O)C(C)C(C)O)CC3(C)CCC2(C)C2(C)CC(OC(C)=O)C3C(C)(C)C(O)C(=O)CC3(C)C12` (centres undefined), the Potency entry is “inactive”.

Consider `Cc1cc(Nc2ccccc2C(=O)O)ccc1Cl`, for which the Potency result was “inactive”.

Turning to `Cn1ncnc1[C@@H]1c2n[nH]c(=O)c3cc(F)cc(c23)N[C@H]1c1ccc(F)cc1`, the Potency result was “inactive”.

In the case of `C[C@@H]1O[C@@H](O[C@H]2[C@@H](OC(=O)[C@]34CCC(C)(C)CC3C3=CCC5[C@@]6(C)C[C@H](O)[C@H](O[C@@H]7O[C@H](CO)[C@@H](O)[C@H](O)[C@H]7O[C@@H]7OC[C@@H](O)[C@H](O)[C@H]7O)[C@@](C)(C(=O)O)C6CC[C@@]5(C)[C@]3(C)CC4)OC[C@H](O)[C@@H]2O)[C@H](O)[C@H](O)[C@H]1O[C@@H]1OC[C@@H](O)[C@H](O)[C@H]1O` (some centres undefined), the outcome was “inactive [at 9.29 µM]”.

As to `COC(=O)c1ccc2c(c1)[nH]c1ncnc(NCCCN3CCCCC3)c12`, the Potency entry is “inactive”.

As for `CC(=O)O[C@@]12CO[C@@H]1C[C@H](O)[C@@]1(C)C(=O)[C@H](O)C3=C(C)[C@@H](OC(=O)[C@H](O)[C@@H](NC(=O)OC(C)(C)C)c4ccccc4)C[C@@](O)([C@@H](OC(=O)c4ccccc4)C12)C3(C)C` (some centres undefined), the Potency is 0.126 µM (active).

With `CC1(S(=O)(=O)O)CC(=O)c2ccccc2C1=O` (centres undefined), the Potency result was “inactive”.

Take `Cn1c(SCC(=O)N2CCC[C@H]2C(=O)Nc2ccccc2-c2ccccc2)nc2ccccc21`: the Potency entry was “inactive”.

Consider `C=C1CCN([C@H](C)[C@](O)(Cn2cncn2)c2ccc(F)cc2F)CC1`, for which the Potency entry was “inactive”.

For the compound `C[C@H]1CC[C@@]2(OC1)O[C@H]1CC3C4CC[C@H]5C[C@@H](O)CC[C@]5(C)C4=CC(=O)[C@]3(C)[C@H]1[C@@H]2C` (some centres undefined), the Potency result is “inactive”.

For the compound `Fc1ccc(-c2nc(-c3c(F)cccc3F)[nH]c2-c2ccncc2)cc1`, the Potency entry was “inactive”.

Consider `CCCCc1cc2c(=O)c(C(=O)OC)c[nH]c2cc1OCc1ccccc1`, for which the Potency result was “inactive”.

For `CN(C)CCOc1cc(NS(=O)(=O)c2c(Cl)cc(C(F)(F)F)cc2Cl)ccc1Cl`, the Potency entry is “inactive”.

Take `CCC(=O)N1CCOc2c(cc(-c3ccc(OC)c(OC)c3)cc2OC[C@H]2CCCN(C)C2)C1`: the Potency result was “inactive”.

Regarding `CCC(CC)Nc1nc(C)c(-c2ccc(OC(F)(F)F)cc2OC)nc1OC`, the Potency entry was “inactive”.

On to `O=C(COc1ccc(C(=O)c2ccccc2)cc1)NC1CCN(Cc2ccccc2)CC1`, for which the Potency entry was “inactive”.

On to `O=C(c1ccccn1)N(Cc1cccs1)C1(C(=O)NC2CCCCC2)CCCCC1`, for which the Potency entry is “inactive”.

`CNc1nc(Nc2ccc(C(=O)N3CCOCC3)cc2OC)nc2[nH]cc(Cl)c12`: the Potency is 5.8 µM (active).

As for `COC[C@H](c1ccc(C(F)(F)F)cc1)N1CCN(C2(C)CCN(C(=O)c3c(C)ncnc3C)CC2)C[C@H]1C`, the Potency entry was “inactive”.

As for `CC(C)=CCC[C@](C)(O[C@@H]1O[C@H](CO[C@@H]2OC[C@@H](O)[C@H](O)[C@H]2O)[C@@H](O)[C@H](O)[C@H]1O)[C@H]1CC[C@]2(C)[C@@H]1[C@H](O)C[C@@H]1[C@@]3(C)CC[C@H](O[C@@H]4O[C@H](CO)[C@@H](O)[C@H](O)[C@H]4O)C(C)(C)[C@@H]3CC[C@]12C`, the Potency result is “inactive”.
